# Source: PubChem
# Compounds with a hit are over-represented: about 19% of the library has one in this group of screens.
# DT40 TDP1 no CPT: qHTS for Inhibitors of human tyrosyl-DNA phosphodiesterase 1 (TDP1): qHTS in cells in absence of CPT; DT40 Tdp1-/- hTDP1 cells, no CPT, ATP luminescence, 48 h; Potency, µM (doses to about 46.2 µM), inactives show top-dose activity change, negative = growth inhibition, actives largely listed as inhibitors; 420,000 tested, 15% active; AID 686978, 2013; further: potency means the concentration at half of the fitted maximal effect; nearly all actives have a fitted effect of over 55% in size
#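 DT40 Tdp1-/-;hTDP1 cells, no CPT (DMSO vehicle only), 400 cells/well; compounds pin-transferred; ≥48 hr, 37 °C; CellTiter-Glo 30 min RT dark, luminescence read.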
# HT1080 IDH1KD tx: qHTS for induction of synthetic lethality in tumor cells producing 2HG: qHTS for the HT-1080-IDH1KD cell line; 360,000 tested, 2% active; Potency, µM (highest dose often 46.1 µM), without a hit: top-dose activity, negative = toxicity, usual class: cytotoxic; HT-1080 IDH1 knockdown viability, ATP luminescence, 48 h;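 further: potency means the concentration at half of the fitted maximal effect; 0% = DMSO wells and -100% = cell-free medium wells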
#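 Cytotoxicity counter-line: IDH1KD HT-1080, 48 h, CellTiter-Glo. Curves classed by r2, magnitude and activity.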
# HT1080-NT tox: qHTS for induction of synthetic lethality in tumor cells producing 2HG: qHTS for the HT-1080-NT fibrosarcoma cell line; 360,000 tested, 1.6% active; HT-1080-NT fibrosarcoma viability, CellTiter-Glo ATP luminescence, 48 h; Potency, µM (series often up to 46.1 µM), inactives show at the top dose activity, negative = less viability, actives largely listed as cytotoxic;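 further: NT is the 2HG producing partner of a matched IDH1 knockdown line; potency means the concentration at half of the fitted maximal effect; 0% = DMSO-treated cells and -100% = media-only wells without cells; nearly all actives have a fitted effect of over 55% in size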
#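 Viability of the 2HG-overproducing fibrosarcoma line after 48 hours of compound exposure at 37 degrees C was determined by luminescence with CellTiter-Glo, and concentration-effect curves were then fitted and categorized.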
# TDP1 cell CPT: qHTS for Inhibitors of human tyrosyl-DNA phosphodiesterase 1 (TDP1): qHTS in cells in presence of CPT | chicken DT40 Tdp1-/-;hTDP1 cells + 20 nM CPT, ATP luminescence, 48 h | Potency, µM (highest dose often 46.2 µM), without a hit: at the highest dose activity change, negative = growth inhibition, usual class: inhibitors | 420,000 tested, 12% active | AID 686979, 2013; further: potency means the concentration at half of the fitted maximal effect; nearly all actives have a fitted effect of over 55% in size
#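 Chicken DT40 Tdp1-/- cells complemented with human TDP1, 400 cells/well, exposed to compounds plus 20 nM camptothecin for at least 48 h at 37 C; viability read as ATP content by CellTiter-Glo luminescence.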
# IL1B secr inh: qHTS for Inhibitors of Inflammasome Signaling: IL-1-beta AlphaLISA Primary Screen; THP-1 LPS/ATP IL-1B secretion, AlphaLISA, 16 h; stronger effect = lower value; activity change, % at 57.5 µM; 360,000 tested, 4.7% active; AID 743279, 2014; in the data active means activity change below about -50%; inconclusive means mostly about -30% to -49%
#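 THP-1 cells pretreated 1 hr with compounds (up to 57.5 uM final), then stimulated with LPS (250 ng/mL final) plus ATP (1.25 mM final); secreted IL-1B measured by AlphaLISA after 16 hr, decreased signal indicating inhibition.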
# An asterisk follows results filed as active; ? = inconclusive; . = no result given; [ ] = dose if it differs, or a comment. Unless noted, the call rests on the fitted dose curve; in most records, active means well fitted curve in the direction sought with a large enough effect; inconclusive means small, poorly fitted or top-dose-only effect, or another doubt; inactive means no such curve, though single readings can be large; an effect the other way counts as inactive or inconclusive. Unless noted, on the % scale 0 is the no-effect control and ±100 the full control effect.
SMILES,DT40 TDP1 no CPT,HT1080 IDH1KD tx,HT1080-NT tox,TDP1 cell CPT,IL1B secr inh
O=C(Cc1cccc(NC(=O)C2CCCN(C(=O)CCc3ccccc3)C2)c1)Nc1cccc(C(=O)N2CCCC2)c1 (stereo not given),23.1µM*,0.0%,-1.8%,18.4µM*,24.2
CC(C)C1N(C(=O)N2CCOCC2)CCN1S(=O)(=O)c1ccccc1 (stereo not given),11.1%,-10.0%,0.5%,-1.7%,7.2
CC(=O)c1ccc(NC(=O)CN(C)S(=O)(=O)c2cccc3nsnc23)cc1,0.1%,.,.,-1.2%,.
Cc1onc(-c2ccccc2)c1C(=O)Nc1cccc(C#N)c1,1.0%,1.6%,3.1%,1.7%,-14.0
COc1ccc(Cl)cc1C(=O)N(Cc1nc(-c2cccc(C)c2)no1)C(C)C,6.51µM*,-6.4%,-0.4%,6.51µM*,5.7
Cc1cccc(C)c1NC(=O)C(c1cc2ccccc2o1)N1CCN(C)CC1 (stereo not given),-12.1%,0.0%,-18.0%,-12.6%,7.1
Cc1ccc(-n2nnnc2SCC(=O)c2cc(C)n(-c3cc(C)on3)c2C)c(C)c1,23.1µM*,-6.8%,?,23.1µM*,-9.4
CN(C)S(=O)(=O)c1cccc(NC(=S)NC(=O)C2CCCCC2)c1,18.4µM*,-12.8%,-6.6%,?,0.4
CCN1CCN(C2=C(NS(=O)(=O)c3ccc(C)cc3)C(=O)c3ccccc3C2=O)CC1,20.6µM*,?,?,11.6µM*,29.7
CC(C)c1ccc(NS(=O)(=O)c2cc(Br)cc3c2N(C(=O)C2CC2)CC3)cc1,4.61µM*,.,.,8.2µM*,.
CCOc1cccc(C(=O)Nc2ccc(N3CCCC3)cc2)c1,16.4µM*,-24.0%,-6.8%,-18.7%,-29.2
Cc1cc(=O)oc2cc(OCC(=O)N3CCc4ccccc4C3)ccc12,-28.9%,13.9%,18.4%,-28.6%,-10.1
Cc1cnc(C(=O)N2CCN(c3ccc(C(F)(F)F)cn3)CC2)cn1,-16.5%,0.1%,-0.1%,-0.9%,32.8
Cc1noc(-c2ccc(NC(C)c3ccccc3)c([N+](=O)[O-])c2)n1 (stereo not given),23.1µM*,.,.,16.4µM*,.
CCn1c(/C(C#N)=C/c2ccccc2Cl)nc2ccccc21,25.9µM*,.,.,?,.
Oc1c(Cl)cc(Cl)cc1/C=C/c1ccc2cccc(O)c2n1,?,?,?,?,10.7
CNc1ccc2ncc(-c3cccc(C(=O)N(C)C)c3)n2n1,11.6µM*,-12.9%,-15.2%,?,-12.6
C[C@H]1CN([C@@H](C)CO)C(=O)c2cccc(NC(=O)Nc3ccc(C(F)(F)F)cc3)c2O[C@@H]1CN(C)S(=O)(=O)c1ccc(Cl)cc1,8.2µM*,25.9µM*,?,7.31µM*,?
O=C(Cn1c(=O)oc2cc(S(=O)(=O)N3CCCCC3)ccc21)NCc1ccc(Cl)cc1,7.31µM*,.,.,9.2µM*,.
Cc1ccc(NS(=O)(=O)c2ccccc2Cl)c2c1CC(C)(C)O2,14.1µM*,1.0%,-8.7%,20µM*,3.2
O=S(=O)(Nc1nc2ccccc2[nH]1)c1ccc(Cl)cc1,-23.0%,-11.8%,-6.9%,-12.3%,-5.9
COc1cc2c(cc1OC)C(c1ccccc1)N(C(=O)c1ccccc1F)CC2 (stereo not given),?,-7.5%,-15.5%,-21.6%,-18.9
C=CCn1c2ccccc2c2nnc(SCN3C(=O)c4ccccc4C3=O)nc21,-23.9%,-17.2%,-11.3%,-28.3%,-17.2
S=C1SCN(Cc2ccccc2)CN1Cc1ccco1,?,5.8%,7.7%,?,19.3
CCNC(=O)C1(C)CCN(C(=O)c2c(F)cccc2F)C1 (stereo not given),-5.6%,20.8%,14.9%,-4.2%,28.3
SMILES,DT40 TDP1 no CPT,HT1080 IDH1KD tx,HT1080-NT tox,TDP1 cell CPT,IL1B secr inh
COc1ccccc1NC(=O)COc1ccc(Br)cc1CNC1CCCC1,?,?,-21.4%,?,-86.1*
CC(C)(C)CNC(=O)c1cccc2c1C(=O)c1ccc(N3CCCC3)cc1S2(=O)=O,16.4µM*,1.9%,-7.2%,20.6µM*,-10.2
Cc1cc(C(=O)NCc2nnc3n2CCN(Cc2ccc4c(c2)Cc2ccccc2-4)CC3)c(C)o1,16.4µM*,.,.,?,.
COc1cccc(N2CCN(C(=O)c3ccc(C)c(NC(=O)c4nsc5ccccc45)c3)CC2)c1,18.4µM*,.,.,?,.
CC1CCCCC1NC(=O)COC(=O)COc1ccccc1Cl (stereo not given),-8.9%,15.0%,-1.1%,18.7%,-3.9
Cc1ccccc1-c1ccc2ncnc(NC3CC3)c2c1,?,.,.,16.4µM*,.
O=C(COc1ccc(F)c(Cl)c1)Nc1ccc(N2CCOCC2)cc1,?,-5.7%,-4.0%,16.4µM*,-8.8
CC1CCN(C(=O)c2nc[nH]c2C(=O)N2CCC(C)CC2)CC1,16.9%,4.1%,13.7%,1.9%,-5.1
CC[N+](CC)(CC#Cc1ccccc1)CC#Cc1ccccc1,2.06µM*,-27.9%,?,2.59µM*,-80.7*
O=C(Cc1cccc(NC(=O)C2CCCN(C(=O)c3ccccc3)C2)c1)Nc1cccc(C(=O)N2CCCCC2)c1 (stereo not given),-2.1%,5.7%,10.7%,-11.9%,5.3
CCCCOC(=O)Nc1ccc(S(=O)(=O)Nc2ccc([N+](=O)[O-])cc2)cc1,-1.8%,-2.0%,10.8%,-7.4%,9.9
CCc1ccccc1NC(=O)C1CCN(S(C)(=O)=O)CC1,0.0%,6.3%,2.0%,-5.2%,3.5
N#CC1(NC(=O)COC(=O)Cn2[nH]c(=O)c3ccccc3c2=O)CCCCC1,0.5%,-6.7%,-2.8%,-10.1%,-1.9
FC(F)(F)c1cc(CN2CCC3(CCNCC3)CC2)cc(C(F)(F)F)c1,4.61µM*,.,.,6.51µM*,.
COCCNc1nc(NCc2ccc(NC(C)=O)cc2)c2sc(-c3ccccc3)cc2n1,4.11µM*,?,9.2µM*,3.26µM*,0.0
CCNC(=O)C1(C)CCCN1Cc1ccccc1Cl (stereo not given),?,20.4%,27.2%,23.1µM*,0.0
O=C(c1ccc2c3c(cccc13)CC2)C1CCCN(Cc2cccnc2)C1 (stereo not given),?,-18.2%,-28.5%,-20.5%,-78.1*
